Only some compounds are listed: those with a hit (about 1.6% of all), similar ones and a draw of the others.
KCNQ2 enhance: potentiators of rat KCNQ2 potassium channel; CHO-K1 KCNQ2, FluxOR thallium flux fluorescence; active compounds read high; B-score at 10 µM; 0.54% of 310,000 active; AID 2239, 2010;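 active = fluorescence ratio B-score at least 3 SD of library B-scores, with initial fluorescence B-score within 3 of them, cut at about 5.3 in these data; same plate scores as AID 2156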;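 note: B-score of peak minus minimum over baseline fluorescence ratio after K+ and Tl+ stimulus; positive B-score means potentiation of KCNQ2 with more thallium influx and brighter signal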
KCNQ2 inh: rat KCNQ2 potassium channel inhibitors, primary screen, cell-based, CHO-K1, FluxOR thallium flux, B-score | Potassium voltage-gated channel subfamily KQT member 2 (Rattus norvegicus), O88943 | 20 min; active compounds read low | B-score at 10 µM | 1.1% of 310,000 active;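 active = fluorescence ratio B-score at most minus 3 library SDs, with starting brightness B-score within 2 library SDs, cut at about -5.5 in these data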
Kir21 confirm: mouse Kir2.1 channel blockers, retest, confirmation, cell-based, FluxOR thallium flux, duplicate; 41% of 2,300 active; Tl flux remaining, % of negative control (active compounds read low), % at 10 µM; shares compounds with KCNQ2 enhance; Kir2.1-expressing cells, FluxOR thallium flux fluorescence; active compounds read low;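 active = Primary-screen hit whose thallium flux fell at least 3 control SD below untreated wells in both duplicates, with normal baseline fluorescence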;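 note: 0% = blank wells without stimulus and 100% = stimulated no-compound controls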
Target sequence (P35561 whole entry, looked up): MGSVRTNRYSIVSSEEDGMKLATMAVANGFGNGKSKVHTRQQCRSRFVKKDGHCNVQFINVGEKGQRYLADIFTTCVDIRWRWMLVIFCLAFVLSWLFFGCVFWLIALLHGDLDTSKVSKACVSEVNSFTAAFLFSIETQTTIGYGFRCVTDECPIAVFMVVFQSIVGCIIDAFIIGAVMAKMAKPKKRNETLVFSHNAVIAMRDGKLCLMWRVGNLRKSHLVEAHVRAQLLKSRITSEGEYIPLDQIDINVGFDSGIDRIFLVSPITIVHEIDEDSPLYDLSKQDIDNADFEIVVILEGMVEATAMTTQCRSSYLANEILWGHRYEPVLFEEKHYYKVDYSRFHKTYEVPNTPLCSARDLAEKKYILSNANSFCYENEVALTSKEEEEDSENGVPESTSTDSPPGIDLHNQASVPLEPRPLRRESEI
HEK293 Tl flux: alters thallium flux in parental HEK293 cells, Kir2.1 counter-screen; 19% of 2,300 active; FluxOR thallium flux fluorescence; 0% = unstimulated blank wells; FluxOR signal as % of negative control (100 = no effect), % at 10 µM; AID 2105; shares compounds with KCNQ2 enhance;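 active = dye signal at least 3 control SD above or below untreated wells in both duplicates, raw fluorescence within 3, either direction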;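 note: percent is based on the flux ratio of peak minus minimum fluorescence over baseline F0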
CHO-K1 ctr: nonspecific thallium flux increase in parental CHO-K1, confirmation, counter-screen for KCNQ2 potentiator project, cell-based, FluxOR thallium flux, duplicate; shares compounds with KCNQ2 enhance; parental CHO-K1 cells, FluxOR thallium flux fluorescence; zero = vehicle mean+3SD, 100% = vehicle-minus-blank window; activity increase over 3SD of controls, % at 10 µM; 43% of 1,200 active;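 active = signal rise of at least 3 SD above the untreated control mean, in both duplicate wells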;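 note: counter screen of KCNQ2 potentiator hits so any rise reflects channel-independent effects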
KCNQ1 pot spec: human KCNQ1 channel potentiation off-target, confirmation, selectivity assay for KCNQ2 potentiator project, cell-based, CHO, FluxOR thallium flux. shares compounds with KCNQ2 enhance. CHO KCNQ1 stable, FluxOR thallium flux fluorescence; beyond 3SD, as % of vehicle-control signal. activation over 3SD threshold, % at 10 µM. 28% of 1,200 active. AID 2283, 2010;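 active = fluorescence ratio rise of at least 3 SD of vehicle wells above their mean, in both replicate wells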;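 note: 0% = vehicle mean plus 3 SD and 100% = vehicle minus unstimulated blank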
KCNQ2 pot confirm: rat KCNQ2 channel potentiators, confirmation, cell-based, CHO, FluxOR thallium flux, duplicate; shares compounds with KCNQ2 enhance; CHO-KCNQ2 cells, FluxOR thallium flux fluorescence; potentiation, less the hit threshold, % at 10 µM; 68% of 1,200 active; AID 2287, 2010;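 active = fluorescence ratio rising 3 SD or more over the vehicle control mean in both replicates, plus primary screen hit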;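 note: peak minus minimum thallium fluorescence divided by baseline after K/Tl stimulus; 0% = vehicle mean plus 3 SD and 100% = vehicle minus unstimulated blank difference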
Kir21 spec: mouse Kir2.1 channel activation off-target, confirmation, selectivity assay for KCNQ2 potentiator project, cell-based, HEK293, FluxOR thallium flux; shares compounds with KCNQ2 enhance; HEK293 Kir2.1, FluxOR thallium flux fluorescence; activity over 3SD threshold, % at 10 µM; 2% of 1,200 active;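 active = fluorescence ratio rise of at least 3 SD above the vehicle-control mean, seen in both replicates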;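 note: 0% = vehicle mean plus 3 SD and 100% = vehicle minus no-stimulus blank window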
KCNQ2 W236L MoA: potentiators of retigabine-insensitive KCNQ2 W236L, mechanism study for KCNQ2 potentiator project, cell-based, rat KCNQ2 W236L, CHO, automated patch clamp; 10% of 940 active; automated patch clamp current; current increase over 3SD of negative controls (%), active compounds read high, % at 25 µM; AID 2558, 2010; shares compounds with KCNQ2 enhance;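 active = current increase at least 3 SD of the untreated controls above them in both duplicate recordings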
An asterisk follows results filed as active; i = inactive; . = no result given.

SMILES	KCNQ2 enhance	KCNQ2 inh	Kir21 confirm	HEK293 Tl flux	others
CC(C)Cc1ccc(CN2CCCC(NC(=O)c3ccnn3C)C2)cc1 (centres undefined)	.	i	.	.
CCCc1cc(-c2[nH]ncc2-c2ccc(C(=O)OCC)o2)c(O)cc1O	1.2	i	.	.
Cc1ccc(N2C(=O)CC(N3CCN(c4ccccn4)CC3)C2=O)cc1 (centres undefined)	.	i	.	.
CCC(=O)Nc1ccc(N2CCCCC2)c(C(=O)Nc2ccc(OC)cc2)c1	1.3	i	.	.
O=C(C[n+]1cccc2ccccc21)c1ccc(Br)cc1	0.78	i	.	.
CN(c1cccc(NC(=O)c2cccc([N+](=O)[O-])c2)c1)S(C)(=O)=O	0.92	i	.	.
C/C(=C/CCC(C)[C@H]1CC[C@@]2(C)C3=C(CC[C@]12C)[C@@]1(C)CCC(=O)C(C)(C)[C@@H]1CC3)C(=O)O (some centres undefined)	21*	i	i	i	CHO-K1 ctr=1.4*;KCNQ1 pot spec=-11;KCNQ2 pot confirm=-26;Kir21 spec=-33
CN1CCN(CC#CCn2c3ccccc3c3ccccc32)CC1	.	i	32%*	i
Cc1ccc(NC(=O)CNc2cccc(S(=O)(=O)N3CCCC3)c2)cc1F	5.5*	i	i	i	CHO-K1 ctr=-36;KCNQ1 pot spec=-11;KCNQ2 pot confirm=0;Kir21 spec=-48
CCN(CCNC(=O)c1ccc(C#N)cc1)c1cccc(C)c1	.	i	.	.
Cc1ccc(N2CCN(S(=O)(=O)c3ccc4c(c3)oc(=O)n4C)CC2C)cc1 (centres undefined)	2.1	i	.	.
CCCCc1nnc(NC(=O)c2oc3ccccc3c2C)s1	0.29	i	.	.
Cc1cc(NC(=O)CSCC(=O)OC(C)C(=O)N(C)Cc2ccccc2)no1 (centres undefined)	1.3	i	.	.
CC(C)(C)c1ccc(C(=O)NC(=S)N2CCCCCC2)cc1	8.8*	i	i	268%*	CHO-K1 ctr=-24;KCNQ1 pot spec=37*;KCNQ2 pot confirm=0.7*;Kir21 spec=-21;KCNQ2 W236L MoA=4.9%*
CCCc1nc2ccccc2c(C(=O)OCC(=O)NCc2ccc3c(c2)OCO3)c1CC	.	i	.	.
S=C(Cc1ccccc1)NCCc1ccccc1	.	i	.	.
CCOC(=O)Cc1csc(NC(=O)/C=C/c2ccc(Cl)cc2)n1	.	i	.	.
O=C(COC(=O)/C=C/c1cccs1)Nc1cccc(S(=O)(=O)N2CCCC2)c1	1.6	i	.	.
CC(C)C[C@H](NC(=O)NC1CCCc2ccccc21)C(=O)O (some centres undefined)	.	i	.	.
COc1ccc(C)cc1NC(=O)C(=O)NNC(=O)c1ccco1	15*	i	i	359%*	CHO-K1 ctr=3.4*;KCNQ1 pot spec=-31;KCNQ2 pot confirm=54*;Kir21 spec=-12;KCNQ2 W236L MoA=i
Cc1noc(C)c1COC(=O)[C@@H](NC(=O)c1ccccc1)C(C)C	0.47	i	.	.
Cc1cc(CNC(=O)COC(=O)c2ccc(Cl)c(N)c2)cc(C)c1O	.	i	.	.
COc1ccccc1N1CCN(/N=C/c2cc(OC)c(OC)c(OC)c2)CC1	.	i	.	.
Cc1occc1C(=O)Nc1ccc2ccccc2c1	13*	i	i	i	CHO-K1 ctr=105*;KCNQ1 pot spec=-17;KCNQ2 pot confirm=60*;Kir21 spec=-30;KCNQ2 W236L MoA=i
O=C(OCC(=O)N1CCC(Cc2ccccc2)CC1)c1ccccc1	0.04	i	.	.

High-throughput results from PubChem BioAssay.
